Our source for the inhibition values is PubChem BioAssay AID1986 (Sanford-Burnham Center for Chemical Genomics, 2009).

This experiment in a line: cell-free HIV fusion peptide-binding blockers – biochemical, uHTS, fluorescence dequenching, primary screen (AID 1986). The note with it: 30 min, stronger effect = higher value.
Setting [1] is: measured here: repeat confirmation average inhibition, at 18.6 µM.

As usually defined, the inhibition is the change of the read-out against control, counted positive when it falls.

Hit rate of the full screen: of about 290,000 compounds, about 890 (0.31%) were called active. The sample holds actives, similar compounds and a random draw of the others, so the mix is not that of the screen. Rule as the data show it: active = inhibition mostly above about 52% (no sharp cut-off); inactive = mostly below about 76%.

In the case of `CCOC(=O)c1c(-c2ccc(OC)cc2)csc1/N=C/C1=C(O)CCCC1=O`, the inhibition (at 20 µM) is 71.6% (active).

For the compound `c1ccc2sc(NC3=NCN(CC4CCCO4)CN3)nc2c1` (stereo not given), the inhibition (at 20 µM) was 1.1% (inactive).

Consider `CC(C)(C)NC(=O)CSc1ccc(C(C)(C)C)cc1`, for which, where the note is “at 20 µM”, the inhibition was -2.2% (inactive).

Take `O=C(OCc1ccccc1)c1cnc(Cl)c(Cl)c1`: under “at 20 µM”, the inhibition is -1.7% (inactive).

Consider `O=C(COC(=O)CCCOc1ccccc1)NNC(=O)c1ccc([N+](=O)[O-])cc1`, for which the inhibition (at 20 µM) was -0.7% (inactive).

As for `O=C(Nc1cccc(C(=O)Nc2ccc(Cl)cn2)c1)c1ccccc1`, where the note is “at 20 µM”, the inhibition is 7.8% (inactive).

Regarding `O=C(CC1Nc2cccc3cccc(c23)NC1=O)Nc1ccccc1` (stereo not given), the inhibition (at 20 µM) was 57.7% (active).

As to `O=C(COC(=O)c1ccc2c(c1)C(=O)N(Cc1ccco1)C2=O)NCC(F)(F)F`, the inhibition (at 20 µM) was 1.5% (inactive).

Turning to `COc1ccc2c(c1)c(C(=O)N/N=C/c1cccc(Br)c1)c(C)n2C`, the inhibition (at 20 µM) is 0.5% (inactive).

With `CCCN1CCN(c2nc(-c3cccs3)nc3ccccc23)CC1`, the inhibition (at 20 µM) was 0.8% (inactive).

In the case of `Cn1cc(/C=C2\SC(=S)N(NC(=O)c3cccc(Cl)c3)C2=O)c2ccccc21`, the inhibition (at 20 µM) was 69.3% (active).

For the compound `O=C(CN1CCC(Cc2ccccc2)CC1)N1CCc2ccccc2C1`, the inhibition (at 20 µM) was 0.8% (inactive).

`N#Cc1c(-c2ccccc2)nc(SCC(=O)Nc2ccccc2F)[nH]c1=O`: for the setting “at 20 µM”, the inhibition is 14.2% (inactive).

For the compound `O=C(CN1C(=O)/C(=C\c2ccco2)SC1=S)Nc1ccc(O)cc1C(=O)O`, the inhibition (at 20 µM) is 75.1% (active).

Turning to `Cc1ccc(C(=O)O)cc1-c1ccc(/C=C2\SC(=O)N(CC(=O)Nc3ccc4c(c3)OCO4)C2=O)o1`, the inhibition is 69.1% (inactive) (at 20 µM) and 25.2% under setting [1].

On to `O=C(CCN1C(=O)c2ccc([N+](=O)[O-])cc2C1=O)Nc1nccs1`, for which, for the setting “at 20 µM”, the inhibition is -0.3% (inactive).

As for `O=C(c1ccc(Cl)cc1)c1c[nH]c(C(=O)NNc2ccccc2)c1`, the inhibition (at 20 µM) was -4.1% (inactive).

For `COc1ccc(C2CC(c3c(-c4ccccc4)c4cc(Cl)ccc4[nH]c3=O)=NN2C(=O)CCC(=O)O)cc1` (stereo not given), the inhibition (at 20 µM) was 15.1% (inactive).

Regarding `CN(C)c1ccc(/C=C/c2nc3ccccc3s2)cc1`, where the note is “at 20 µM”, the inhibition is 3.1% (inactive).

Turning to `Cc1ccc(Nc2nc(N)c([N+](=O)[O-])c(N3CCOCC3)n2)cc1`, the inhibition (at 20 µM) is -3.1% (inactive).

In the case of `O=C(N/N=C/c1cc(Br)cc(Br)c1O)c1ccncc1`, the inhibition runs as follows: (at 20 µM) 103% (active); under setting [1], 59.2%.

Take `COC(=O)Cn1c2ccc(OC)cc2c2nc3ccccc3nc21`: the inhibition (at 20 µM) is 9.1% (inactive).

With `O=C(/C=C/c1ccco1)Nc1cccnc1Cl`, for the setting “at 20 µM”, the inhibition was 7.4% (inactive).

For the compound `CCN(CC)c1ccc(/C=C/c2nc3ccccc3s2)cc1`, where the note is “at 20 µM”, the inhibition was 53% (active).

In the case of `Cc1ccc(C(=O)NC(C(=O)Nc2cccc(S(N)(=O)=O)c2)C(C)C)cc1` (stereo not given), the inhibition (at 20 µM) is -1.6% (inactive).

Turning to `O=C(NCc1ccccc1Cl)NCc1ccccc1Cl`, the inhibition (at 20 µM) is 1% (inactive).

As for `COc1cccc2c(C)c(C(=O)O)[nH]c12`, the inhibition (at 20 µM) is 67.9% (active).

For the compound `CCC1=NN2C(=N)/C(=C\c3cccn3-c3ccc(Br)cc3)C(=O)N=C2S1`, the inhibition (at 20 µM) was 12.9% (inactive).

`CCOC(=O)CC1C(=O)NCCN1c1nc2ccc(C)cn2c(=O)c1/C=C1\SC(=S)N(CC(C)C)C1=O` (stereo not given): the inhibition was 109% (active) (at 20 µM) and 147% under setting [1].

`CN1C(=O)/C(=C/c2cn(CC(=O)NCc3ccco3)c3ccccc23)NC1=S`: the inhibition (at 20 µM) is 0.4% (inactive).

`C[n+]1ccc(/C=C/c2c[nH]c3ccc(F)cc23)cc1`: the inhibition (at 20 µM) is 77.8% (active) and the inhibition under setting [1] was determined as 85.8%.

As to `O=C(COC(=O)c1ccc(S(=O)(=O)N2CCOCC2)cc1)NC1CCCC1`, the inhibition (at 20 µM) is 0.3% (inactive).

As for `COc1ccccc1CNc1ccccc1F`, for the setting “at 20 µM”, the inhibition was -1.2% (inactive).

As to `NC(=S)Nc1ccc(Cl)cc1Cl`, the inhibition (at 20 µM) is -1.7% (inactive).

On to `CC1CCc2c(sc(Nc3nc4c(F)cccc4s3)c2C(N)=O)C1` (stereo not given), for which the inhibition (at 20 µM) is 58.8% (active).

Take `COc1cnc(N(C)C)nc1Sc1cccc(Cl)c1`: the inhibition (at 20 µM) was 1.2% (inactive).

In the case of `COCCN1C(=O)/C(=C/c2ccc(Oc3ccc([N+](=O)[O-])cn3)c(OC)c2)SC1=Nc1ccccc1`, the inhibition (at 20 µM) is 0.3% (inactive).

For `Cc1cc(C(=O)Nc2cccnc2)cs1`, under “at 20 µM”, the inhibition was 0.7% (inactive).

Take `Cn1c(N=Nc2ccccc2)nc2ccccc21`: the inhibition (at 20 µM) was 101% (active).

Regarding `CCc1ccc2[nH]c3nc(SCc4nnc(-c5ccc(C)cc5)o4)nnc3c2c1`, where the note is “at 20 µM”, the inhibition is 1.4% (inactive).

As for `COc1cccc(/C=N/NC(=S)Nc2cccc(C(=O)O)c2)c1O`, the inhibition (at 20 µM) is 7.9% (inactive).

As to `O=C(CNC(=O)c1ccco1)OCC(=O)c1ccc([N+](=O)[O-])cc1`, the inhibition (at 20 µM) is -0.7% (inactive).

Consider `CC(=O)c1cc(NC(=O)c2ccc(C)cc2)c(=O)oc1/C=C/N(C)C`, for which the inhibition (at 20 µM) was 25.7% (inactive).

Take `CCN(c1ccccc1)S(=O)(=O)c1ccc(OCC(=O)Nc2cc(C)on2)cc1`: the inhibition (at 20 µM) is -4% (inactive).

With `Oc1c(Br)cc(Br)cc1/C=N/n1c(-c2ccccc2)n[nH]c1=S`, the inhibition (at 20 µM) was 20.3% (inactive).

With `Cc1ccccc1-n1ncc2c1CC(C)(C)CC2NC(=O)c1cn[nH]c1C` (stereo not given), the inhibition (at 20 µM) was -0.7% (inactive).
